The whole screen tested about 420,000 compounds, of which about 64,000 (15%) were called active. About 27% were inconclusive and are not listed. Calls come from the whole dose curve; as a rule, active = well fitted inhibition curve with a large enough effect; inconclusive = small, poorly fitted or top-dose-only effect; inactive = flat fitted curve, though single readings scatter. The list is a sample of the results.
Assay: qHTS for Inhibitors of human tyrosyl-DNA phosphodiesterase 1 (TDP1): qHTS in cells in absence of CPT; note: nearly all actives have a fitted effect of over 55% in size
Settings: DT40 Tdp1-/- hTDP1 cells, no CPT, ATP luminescence, 48 h; activity change, negative = growth inhibition: at 46.2 µM (top of the series)
Outline: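 Cells were dispensed at 400 per well, compounds added by pin tool, plates incubated ≥48 hr at 37 °C, then CellTiter-Glo added for 30 min at room temperature before luminescence reading. Line: DT40 Tdp1-/- complemented with hTDP1; camptothecin omitted.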
% is set by controls: 0 for no effect and ±100 for the full control effect; potency is the fitted concentration of half-maximal effect.

| Compound | activity change, negative = growth inhibition | Potency |
| --- | --- | --- |
| O=C(NCc1ccc2c(c1)OCO2)c1ccc(Cl)s1 | -26.7% (inactive) | – |
| CCOC(=O)[C@@H]1[C@H]2COc3cc(OC)ccc3[C@H]2N2C(=O)N(c3ccc(F)cc3)C(=O)[C@]12C | -18.1% (inactive) | – |
| CCc1ccc(Nc2n[n+](-c3ccccc3)c(-c3cccc(Cl)c3Cl)s2)cc1 | – | 16.4 µM (active) |
| COC(=O)[C@]1(CC(C)C)N[C@H](c2ccc(SC3CCCCC3)cc2)[C@@H]2C(=O)N(C)C(=O)[C@@H]21 | – | 23.1 µM (active) |
| COc1ccccc1CNc1nccn(-c2ccc(F)cc2)c1=O | -25.6% (inactive) | – |
| Cc1ccc(NC(=O)CSc2nc3c([nH]c4ccccc43)c(=O)n2-c2ccccc2)c(C)c1 | – | 16.4 µM (active) |
| C/C=C(\C)C(=O)O[C@H]1CC(C)=C2C(=O)C=C(C)C2[C@@H]2OC(=O)[C@@](C)(OC(=O)C=C(C)C)C21 (some centres not stated) | 5.36% [at 9.04 µM] (inactive) | – |
| O=C(CSc1nnnn1C1CCCC1)Nc1ccc2c(c1)OCCO2 | 0.417% (inactive) | – |
| COc1ccc(NC(=O)CS(=O)(=O)c2ccccc2)cc1 | 9.07% (inactive) | – |
| Cc1ccc(C)c(S(=O)(=O)N(C)c2ccc(OC(=O)C3CCN(C(=O)c4ccc(F)cc4)CC3)cc2)c1 | -22.1% (inactive) | – |
| CC(CC(=O)N1CCN(S(=O)(=O)c2ccccc2)CC1)n1cncn1 (configuration not stated) | -11.7% (inactive) | – |
| CCCc1cc(=O)oc2c(C)c(O)c(CN3CCCCC3)cc12 | -0.456% (inactive) | – |
| Cc1ccc2cccc(NC(=O)c3ccc(OC(C)C)cc3)c2n1 | – | 29.1 µM (active) |
| CCCCCN1CC(O)=C(c2ccccc2)C1=N | -23.7% (inactive) | – |
| Cc1cccc(CNS(=O)(=O)c2ccc(-c3cnc(C4CC4)o3)cc2)c1 | – | 16.4 µM (active) |
| CC(C)NC(=O)NNc1c(Cl)cncc1Cl | 1.9% (inactive) | – |
| Cc1ccc(C)c(NC(=O)CN(C)C(=O)c2ccc3ncsc3c2)c1 | -5% (inactive) | – |
| Cc1cc(C)c2nc(N3CCC(C(=O)NCCN4CCOCC4)CC3)sc2c1 | -6% (inactive) | – |
| C=CCOc1c(Br)cc(/C=N\n2nnnc2N)cc1OC | -11.6% (inactive) | – |
| Cc1oc(-c2ccccc2F)nc1CN1CCC(C(=O)NCCc2ccc(Cl)cc2)CC1 | – | 16.4 µM (active) |
| CCc1nnc(NC(=O)CSc2nnc(COc3ccc(C#N)cc3)n2-c2ccccc2)s1 | -9.91% (inactive) | – |
| CCOc1ccc(NC(=S)N2CCCCCC2)cc1 | 8.01% (inactive) | – |

| Compound | activity change, negative = growth inhibition | Potency |
| --- | --- | --- |
| Cc1ccc(S(=O)(=O)N(CC(O)CN2C(=O)NC(C)(C)C2=O)c2cccc([N+](=O)[O-])c2)cc1 (configuration not stated) | -0.683% (inactive) | – |
| Cc1cc(C)nc(Nc2cc([N+](=O)[O-])ccc2C)n1 | -12.5% (inactive) | – |
| Cc1ccc(NC(=O)NCC(c2cccnc2)N2CCOCC2)cc1 (configuration not stated) | 6.95% (inactive) | – |
| CCCn1nc(C(=O)OCc2nc(N)nc(Nc3ccccc3C)n2)c2ccccc2c1=O | -16% (inactive) | – |
| Cn1c(=O)oc2cc(S(=O)(=O)CCC(=O)NCCc3ccc(Cl)cc3)ccc21 | 5.12% (inactive) | – |
| C/C(=N/NC(=S)Nc1ccccc1)c1ccc2c(c1)OCO2 | – | 0.517 µM (active) |
| CCOc1cc(NS(=O)(=O)c2ccc(OC)cc2)c(OCC)cc1NC(C)=O | -14.7% (inactive) | – |
| CCc1nc2ccc(C(=O)N(C)Cc3ccco3)cn2c1N(C)C(=O)Cc1ccccc1 | -17% (inactive) | – |
| Cc1ccc(NC(=O)CSc2nc(=O)n(CCN(C)C)c3c2CCCC3)c(C)c1 | 4.62% (inactive) | – |
| O=C(Nc1ccccc1Cl)c1ccc2nsnc2c1 | -17.8% (inactive) | – |
| CCCNC(=O)NCc1ccc(N2CCCC2=O)cc1 | -1.13% (inactive) | – |
| Cc1nc2ccccc2c(-c2ccccc2)c1C(=O)c1ccccc1 | -15.8% (inactive) | – |
| COc1ccc(C(=O)COC(=O)c2ccc([N+](=O)[O-])s2)cc1OC | -8.4% (inactive) | – |
| COc1ccccc1CNC(=O)c1ccc(NC(=O)N2CC(C)Sc3ccccc32)cc1 (configuration not stated) | – | 23.1 µM (active) |
| COc1cc(OC)cc(-c2sc3ccc(OC)cc3c2-c2ccc3cc[nH]c3c2)c1 | -9.7% (inactive) | – |
| CC(=O)N/C(=C\c1ccccc1)C(=O)OC(C)C(=O)N(C)c1ccccc1 (configuration not stated) | -23.1% (inactive) | – |
| O=C(/C=C/c1c(Cl)cccc1Cl)NCc1ccccc1 | 0.863% (inactive) | – |
| Cc1cc(S(=O)(=O)N2CCOCC2)ccc1OCC(=O)N1CCOCC1 | -12.2% (inactive) | – |
| C=C(Cl)COC(=O)C1C2C=CC(C2)C1C(=O)O (configuration not stated) | 0.932% (inactive) | – |
| CC1(C(=O)Nc2cccc3c2CCCC3)CCN1C(=O)CCc1ccc(Cl)cc1Cl (configuration not stated) | – | 23.1 µM (active) |
| Cc1ccc(CCNC(=O)c2ccc3c(c2)N(Cc2cc(C)ccc2C)C(=O)c2ccccc2S3=O)cc1 (configuration not stated) | – | 11.6 µM (active) |
| CCCCCCCC/C=C\CCCCCCCC(=O)OC[C@H](CO)OC(C)=O | -8.7% [at 4.12 µM] (inactive) | – |

| Compound | activity change, negative = growth inhibition | Potency |
| --- | --- | --- |
| Cn1cc(CNC(=O)c2ccc(OC3CCN(Cc4ccccn4)CC3)cc2)cn1 | -13% (inactive) | – |
| COc1cc(S(=O)(=O)N2CCN(C(=O)C3CC3)CC2)ccc1NC(C)=O | 19.7% (inactive) | – |
| c1ccc2c(NC3C4CC5CC(C4)CC3C5)nc(N3CCOCC3)nc2c1 (configuration not stated) | – | 20.6 µM (active) |
| O=S1(=O)CC(N2CCN(CCO)CC2)CN1Cc1cn(Cc2ccc(Cl)cc2)nn1 (configuration not stated) | -19.6% (inactive) | – |
| Cc1cc(NC(=O)Cn2nc(C(F)(F)F)c3c2CCCC3)no1 | -18.9% (inactive) | – |
| CC(=O)N[C@@H](C)C(=O)N1CCC(n2nccc2NC(=O)CCCc2ccccc2)CC1 | 26.3% (inactive) | – |
| CCN(CC)C(=O)C1CCC(C)(C(=O)O)C1(C)C (configuration not stated) | -3.85% (inactive) | – |
| CN1CCN(C(=O)N2c3ccccc3CCc3ccccc32)CC1 | -30% (inactive) | – |
| COc1ccccc1CNCc1cccs1 | -9.52% (inactive) | – |
| CC(CC(=O)O)CC(=O)NNC(=O)c1cccc(Br)c1 (configuration not stated) | -3.65% (inactive) | – |
| COc1cc(C2C3=C(CCCC3=O)OC3=C2C(=O)CCC3)ccc1OCC(=O)Nc1ccccc1 | -25.5% (inactive) | – |
| COc1cccc(CNC(=O)CCc2nc(-c3ccc(C)cc3)no2)c1 | -22.7% (inactive) | – |
| CN(C(=O)Nc1ccc(Cl)cc1)n1cnc2ccccc2c1=O | -22.3% (inactive) | – |
| COc1ccccc1-c1cc2nc(NCc3cccc(Cl)c3)ccn2n1 | – | 18.4 µM (active) |
| Cc1ccc(S(=O)(=O)c2c[nH]c3ccc(C)cc3c2=O)cc1 | -4.84% (inactive) | – |
| Clc1ccc(Cl)c(Oc2ccc(Oc3nc(Cl)ccc3Cl)cc2)n1 | -14.1% (inactive) | – |
| COc1ccc(S(=O)(=O)Nc2ccc(S(=O)(=O)N3CCCCC3)cc2)cc1OC | -18.2% (inactive) | – |
| CC(C)NC(=O)N1CCCC2(CCN(C(=O)c3cccn3C)CC2)C1 | 1.59% (inactive) | – |
| COc1ccc(N2CCN(c3cc(C)nc4nncn34)CC2)cc1 | – | 16.4 µM (active) |
| CCOC(=O)Cc1cc(=O)[nH]c(=O)[nH]1 | -0.765% (inactive) | – |
| Cc1ccc(C(=O)Nc2c(-c3ccccc3)[nH][nH]c2=O)cc1 | 15% (inactive) | – |
| O=C(Cn1c(=O)sc2ccccc21)Nc1nc2c(s1)CCCC2 | – | inactive |

| Compound | activity change, negative = growth inhibition | Potency |
| --- | --- | --- |
| CCn1c(SCC(=O)Nc2ccc3c(c2)OCCO3)nnc1C(C)C | -12.3% (inactive) | – |
| Cc1cc(C)cc(NC(=O)C(c2ccccc2)N2CCN(CC(=O)N3CCCC3)CC2)c1 (configuration not stated) | -3.14% (inactive) | – |
| O=C(Nc1ccc(F)c([N+](=O)[O-])c1)C1CCCO1 (configuration not stated) | -22.9% (inactive) | – |
| Nc1ccc2nn(-c3ccc(Cl)cc3)nc2c1 | – | 9.2 µM (active) |
| CC(=O)N1CCC2(CCCN(Cc3ccc(C#N)cc3)C2)CC1 | 0.656% (inactive) | – |
| Cn1c(=O)[nH]c2c(c(C(=O)O)nn2C)c1=O | 8.92% (inactive) | – |
| COc1ccc(NC(C)=O)cc1NC(=O)CN1CCN(c2ccc(F)cc2)CC1 | -26.4% (inactive) | – |
| COc1ccc(S(=O)(=O)NC(C)c2ccccc2)cc1C(=O)N1CCCCC1 (configuration not stated) | -5.94% (inactive) | – |
| CC1=C(C(=O)OCC(C)C)C(c2ccc(OCc3ccccc3)cc2)N2C(=O)CCSC2=N1 (configuration not stated) | – | 16.4 µM (active) |
| Cc1ccc2c(c1)N(C(=O)CCC(=O)NCc1cccnc1)CCO2 | -4.05% (inactive) | – |
| O=C1CCC(C(=O)N2CCC(O)(c3ccccc3)CC2)CN1CCc1ccccc1 (configuration not stated) | – | inactive |
| Cc1cccc(NC(=O)Cn2cc(S(=O)(=O)Cc3ccccc3Cl)c3ccccc32)c1 | – | 20.6 µM (active) |
| COc1ccc(C2C(C(C)=O)=C(O)C(=O)N2Cc2cccnc2)cc1 (configuration not stated) | -13.7% (inactive) | – |
| Cc1ccc(C(=O)NCC(=O)OCC(=O)NC2CCCCCCC2)cc1 | 8.07% (inactive) | – |
| CCCCc1nc(NCc2ccccc2)c(C#N)c2c1CCCC2 | -19.1% (inactive) | – |
| COc1ccc(CCNC(=O)c2ccco2)cc1 | -29.5% (inactive) | – |
| CCOC(=O)c1ccc(N2C(=O)CC(N3CCN(C(=O)c4ccccc4)CC3)C2=O)cc1 (configuration not stated) | 18.9% (inactive) | – |
| O=C(Nc1cccc(S(=O)(=O)N2CCCCC2)c1)c1ccc2c(c1)OCO2 | – | 16.4 µM (active) |
| CCCCc1nccn1CCn1ccnc1CCCC | -3.8% (inactive) | – |
| CCOc1ccc(Nc2oc(/C=C/c3ccc(F)cc3)nc2C#N)cc1 | -23.4% (inactive) | – |
| CC(C)c1ccc(NC(=O)COC(=O)c2ccc(CN3CCCC3=O)cc2)cc1 | 13.6% (inactive) | – |
| Cc1ccc(NS(=O)(=O)c2ccc(C(=O)NCCCN3CCOCC3)cc2)cc1 | -3.36% (inactive) | – |

| Compound | activity change, negative = growth inhibition | Potency |
| --- | --- | --- |
| Cc1ccc(-c2csc(N3CCN(c4cc5c(cc4Cl)nc(-c4ccncc4)n5CCOCCO)CC3)n2)cc1 | – | 29.1 µM (active) |
| Cc1ccc(NC(=S)N(Cc2ccco2)C(C)c2cccs2)cc1 (configuration not stated) | 12.8% (inactive) | – |
| O=C(c1cccs1)C1C(c2ccc(Br)cc2)NC(=S)NC1(O)C(F)(F)F (configuration not stated) | -27.6% (inactive) | – |
| Cc1cc2cc(CNC(=O)c3ccc(S(=O)(=O)N4CCOCC4)cc3)ccc2[nH]1 | -11.8% (inactive) | – |
| COc1cc(OC)c(C2=NOC(C(=O)Nc3c(C)n(C)n(-c4ccccc4)c3=O)C2)cc1Cl (configuration not stated) | -21.7% (inactive) | – |
| CCCCN(CC)CCNC(=O)c1[nH]c(C)c(C(C)=O)c1C | 1.12% (inactive) | – |
| COC(=O)[C@@]12C[C@@H](CC(=O)NCCCCc3ccccc3)C(=O)N(CCc3ccc(OC)c(OC)c3)C1=CCC(C)(C)C2 | – | 20.6 µM (active) |
| O=C1/C(=C/c2ccc(F)cc2)SC(=S)N1CCCC(=O)N1CCCCC1CCO (configuration not stated) | – | 25.9 µM (active) |
| Cc1ccc(S(=O)(=O)N(C)c2ccc(OCC(=O)NC3=NCCS3)cc2)cc1 | 1.46% (inactive) | – |
| O=[N+]([O-])c1ccc(/C=C/c2ccc3cccnc3c2)cc1 | – | 10 µM (active) |
| CN(CCO)Cc1csc2ccc(Br)cc12 | -27.8% (inactive) | – |
| Cc1cc(=O)oc2c1c(C)nn2-c1ccc(Cl)cc1 | -23.9% (inactive) | – |
| O=c1[nH]n2c(=O)c3c([nH]c2c1N=Nc1ccccc1)CCC3 | -20.5% (inactive) | – |
| O=C1CC2(CCCC2)Oc2ccc(Cl)cc21 | 5.04% (inactive) | – |
| OCCNc1nc2ccccc2n1-c1ncnc2sc3c(c12)CCC3 | – | 20.6 µM (active) |
| Cc1cc(C(F)(F)F)c(C#N)c(SCC(=O)NC2CC2)n1 | -5.72% (inactive) | – |
| COc1ccc(Cl)cc1NC(=O)COC(=O)C(CC(C)C)N1C(=O)C2CC=CCC2C1=O (configuration not stated) | – | 18.4 µM (active) |
| COc1ccc(C(=O)OCC(=O)Nc2ccc3[nH]c(=O)[nH]c3c2)c(OC)c1OC | -5.45% (inactive) | – |
| CC(C)CNC(=O)/C=C/C(=O)O | -14.9% (inactive) | – |
